Assay results published in PubChem BioAssay (EPA / NIEHS).
The source made the active and inactive calls. How the source made its calls: active means hit-call score of the fitted dose curve at least 0.9, where 1 is the maximum; inactive means score below 0.9.

Read-out: Interleukin 6 (IL6), IL6 (gene 3569)
Assay: LTEA_HepaRG_IL6: Life Technologies and Expression Analysis (LTEA) Assay for Interleukin 6 (IL6) using HepaRG (AID 2283509)
Settings: mRNA level, 48 h; actives raise or lower the signal
Outline: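 Differentiated human HepaRG cells, plated 48 h then switched to serum-free induction medium, were exposed in duplicate for 48 h to eight half-log concentrations up to 100 uM in 0.5% DMSO. IL6 mRNA measured by qRT-PCR, normalized to ACTB/GAPDH/POLR2A.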

| SMILES | outcome | AC50 |
| --- | --- | --- |
| COc1cc(Cl)c(OC)cc1Cl | inactive |  |
| N#CN=C1SCCN1Cc1ccc(Cl)nc1 | inactive |  |
| COc1ccc(-c2ccccc2)cc1NNC(=O)OC(C)C | inactive |  |
| C=CCOC(=O)C(C)(C)OC(=O)c1cc(-n2c(=O)cc(C(F)(F)F)n(C)c2=O)ccc1Cl | inactive |  |
| COCc1cnc(C2=NC(C)(C(C)C)C(=O)N2)c(C(=O)O)c1 (stereo not drawn) | inactive |  |
| CCOc1nc(C(Cl)(Cl)Cl)ns1 |  | 15 µM (active) |
| Cc1nc(N(C)C)nc(OC(=O)N(C)C)c1C | inactive |  |
| O=C(O)c1c(Cl)ccc2cc(Cl)cnc12 | inactive |  |
| COC(=O)NC(=S)Nc1ccccc1NC(=S)NC(=O)OC | inactive |  |
| CCC(C)n1c(=O)[nH]c(C)c(Br)c1=O (stereo not drawn) | inactive |  |
| COP(=S)(OC)SCn1nnc2ccccc2c1=O | inactive |  |
| CCCCC(O)(Cn1cncn1)c1ccc(Cl)cc1Cl (stereo not drawn) |  | 72 µM (active) |
| Cc1cc(C)nc(Nc2ccccc2)n1 | inactive |  |
| CCSC(=O)N1CCCCCC1 | inactive |  |
| O=P(O)(O)CCCl | inactive |  |
| CC(C)Oc1cccc(NC(=O)c2ccccc2C(F)(F)F)c1 | inactive |  |
| CC(C)(C)C(=O)C(Oc1ccc(Cl)cc1)n1cncn1 (stereo not drawn) | inactive |  |
| Nc1cnn(-c2ccccc2)c(=O)c1Cl | inactive |  |
| CCN(CC)c1nc(C)cc(OP(=S)(OC)OC)n1 | inactive |  |
| CCCN(CC)CC1COC2(CCC(C(C)(C)C)CC2)O1 (stereo not drawn) | inactive |  |
| Nc1c(Cl)c(Cl)nc(C(=O)O)c1Cl | inactive |  |
| CC(C)C1(C)N=C(c2ncccc2C(=O)O)NC1=O (stereo not drawn) | inactive |  |
| COC(=O)N(C(=O)N1CO[C@@]2(C(=O)OC)Cc3cc(Cl)ccc3C2=N1)c1ccc(OC(F)(F)F)cc1 | inactive |  |
